Assay outcomes as filed in PubChem BioAssay.
TDP1 cell noCPT: qHTS for Inhibitors of human tyrosyl-DNA phosphodiesterase 1 (TDP1): qHTS in cells in absence of CPT; Potency, µM (top dose mostly 46.2 µM), for the others: at the top dose activity change, negative = growth inhibition, hits mostly inhibitors; 15% of 420,000 active; DT40 Tdp1-/- hTDP1 cells, no CPT, ATP luminescence, 48 h; AID 686978, 2013; note: potency is the fitted concentration of half-maximal effect; nearly all actives have a fitted effect of over 55% in size
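Cells were dispensed at 400 per well, compounds added by pin tool, plates incubated ≥48 hr at 37 °C, then CellTiter-Glo added for 30 min at room temperature before luminescence reading. Line: DT40 Tdp1-/- complemented with hTDP1; camptothecin omitted.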
HT1080 IDH1KD tx: toxicity to HT-1080 IDH1 knockdown cells (counter line). 2% of 360,000 active. HT-1080 IDH1 knockdown viability, ATP luminescence, 48 h. AID 686971. Potency, µM (highest dose often 46.1 µM), for the others: at the top dose activity, negative = toxicity, usual class: cytotoxic;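 note: potency is the fitted concentration of half-maximal effect; 0% = DMSO wells and -100% = cell-free medium wells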
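After a 2 h attachment period, IDH1KD HT-1080 cells took pin-transferred compound for 48 h at 37 °C; ATP-based luminescence after 10 min room-temperature reagent incubation reported viability.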
IL1B secr inh: inflammasome signaling inhibition, IL-1 beta readout; THP-1 LPS/ATP IL-1B secretion, AlphaLISA, 16 h; stronger effect = lower value; activity change, % at 57.5 µM; 4.7% of 360,000 active; AID 743279; in the data active = activity change below about -50%; inconclusive = mostly about -30% to -49%
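THP-1 cells pretreated 1 hr with compounds (up to 57.5 uM final), then stimulated with LPS (250 ng/mL final) plus ATP (1.25 mM final); secreted IL-1B measured by AlphaLISA after 16 hr, decreased signal indicating inhibition.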
DT40 TDP1 CPT: growth inhibition of DT40 Tdp1-/-;hTDP1 cells with camptothecin (screen for TDP1 inhibitors); chicken DT40 Tdp1-/-;hTDP1 cells + 20 nM CPT, ATP luminescence, 48 h; AID 686979; Potency, µM (top dose mostly 46.2 µM), inactives show at the top dose activity change, negative = growth inhibition, actives largely listed as inhibitors; 12% of 420,000 active; note: potency is the fitted concentration of half-maximal effect; nearly all actives have a fitted effect of over 55% in size
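Cell growth measured by CellTiter-Glo luminescence after a minimum 48 h, 37 C compound exposure with 20 nM CPT in Tdp1-knockout DT40 cells stably expressing hTDP1, seeded 400/well; qHTS titration format.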
ALOX12 inh: ALOX12 (human) lipoxygenase inhibition. P18054. Potency, µM (doses to about 108 µM), without a hit: top-dose activity change, negative = inhibition, hits mostly inhibitors. 1.1% of 580,000 active. AID 1671190. purified 12hLO, xylenol orange hydroperoxide absorbance; note: potency is the fitted concentration of half-maximal effect
Target sequence (P18054 whole entry, looked up): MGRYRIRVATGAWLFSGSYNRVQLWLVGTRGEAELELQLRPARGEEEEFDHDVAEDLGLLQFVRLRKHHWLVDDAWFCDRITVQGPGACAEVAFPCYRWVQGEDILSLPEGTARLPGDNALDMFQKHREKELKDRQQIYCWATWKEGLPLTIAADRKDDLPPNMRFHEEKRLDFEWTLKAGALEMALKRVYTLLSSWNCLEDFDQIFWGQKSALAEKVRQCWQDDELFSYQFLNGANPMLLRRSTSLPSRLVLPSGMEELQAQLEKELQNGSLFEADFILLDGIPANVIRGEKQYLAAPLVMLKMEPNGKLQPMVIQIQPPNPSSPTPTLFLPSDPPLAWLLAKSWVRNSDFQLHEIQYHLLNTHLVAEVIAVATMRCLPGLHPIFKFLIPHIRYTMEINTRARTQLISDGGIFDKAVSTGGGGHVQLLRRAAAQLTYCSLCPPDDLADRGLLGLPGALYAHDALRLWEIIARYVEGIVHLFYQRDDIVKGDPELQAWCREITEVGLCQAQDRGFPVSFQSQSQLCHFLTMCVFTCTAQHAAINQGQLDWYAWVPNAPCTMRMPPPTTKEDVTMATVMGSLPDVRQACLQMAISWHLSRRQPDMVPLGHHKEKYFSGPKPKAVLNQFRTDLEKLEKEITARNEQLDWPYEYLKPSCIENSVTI
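Purified human 12hLO at 150 nM in 25 mM Hepes, 0.01% Triton X-100, pH 7.0, preincubated 15 min at room temperature with compound. Reaction started with 40 uM arachidonic acid, 30 min at room temperature. Hydroperoxide measured by Fe-xylenol orange, 573/405 nm absorbance ratio.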
HT1080NT lethal: kills 2HG-producing HT-1080-NT fibrosarcoma cells; HT-1080-NT fibrosarcoma viability, CellTiter-Glo ATP luminescence, 48 h; Potency, µM (titrated, usually from 46.1 µM), inactives show at the top dose activity, negative = less viability, hits mostly cytotoxic; 1.6% of 360,000 active;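 note: NT is the 2HG producing partner of a matched IDH1 knockdown line; potency is the fitted concentration of half-maximal effect; 0% = DMSO-treated cells and -100% = media-only wells without cells; nearly all actives have a fitted effect of over 55% in size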
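Viability by CellTiter-Glo luminescence after 48 h compound exposure at 37C of HT-1080-NT cells (750/well, RPMI, 5% FBS). % activity scaled between DMSO wells and medium-only wells, then curve-fitted and categorized by curve class.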
Starred values were filed as active, the others as inactive; [ ] = another dose, or the depositor's remark. The sample as a whole holds a higher share of hits than the screen did. Unless noted, calls come from the whole dose curve; as a rule, active = well fitted curve in the direction sought with a large enough effect; inconclusive = small, poorly fitted or top-dose-only effect, or another doubt; inactive = no such curve, though single readings can be large; an effect the other way counts as inactive or inconclusive. Unless noted, % is set by controls: 0 for no effect and ±100 for the full control effect.

Results for COC(=O)C1OC2(OC1C(=O)OC)c1ccccc1-c1ccccc12 (configuration not stated) ?
TDP1 cell noCPT: -19%; HT1080 IDH1KD tx: 6%; IL1B secr inh: 0; DT40 TDP1 CPT: 15%; ALOX12 inh: inconclusive; HT1080NT lethal: 0%

Results for CCCCN1C(=O)CN(C2CCCCCC2)C(=O)C1c1ccc(OCC)c(OC)c1 (configuration not stated) ?
TDP1 cell noCPT: inconclusive; DT40 TDP1 CPT: inconclusive; ALOX12 inh: -16%

How did CC1(C(=O)NCc2ccc(F)c(F)c2)Cc2c(-c3ccccc3)ccnc2O1 (configuration not stated) do in these assays?
TDP1 cell noCPT: 6.5µM*; HT1080 IDH1KD tx: inconclusive; IL1B secr inh: 20; DT40 TDP1 CPT: 10µM*; HT1080NT lethal: inconclusive

What do the screens show for `CC(=O)C1=C(O)C(=O)N(c2ccc(Br)cc2)C1c1ccc(Br)cc1` (configuration not stated)?
TDP1 cell noCPT: 7%; HT1080 IDH1KD tx: -22%; IL1B secr inh: 48; DT40 TDP1 CPT: 1%; ALOX12 inh: 7.9µM*; HT1080NT lethal: inconclusive

What do the screens show for `COc1ccc(OC)c(NC(=O)c2cccc(NC(=O)c3ccccc3)c2)c1`?
TDP1 cell noCPT: inconclusive; HT1080 IDH1KD tx: -3%; IL1B secr inh: -57*; DT40 TDP1 CPT: inconclusive; ALOX12 inh: -3%; HT1080NT lethal: 2%

How did CCOC(=O)Cn1c(=NC(=O)c2cc(-c3cccs3)nc3ccccc23)sc2cc(S(N)(=O)=O)ccc21 do in these assays?
TDP1 cell noCPT: 16µM*; HT1080 IDH1KD tx: -25%; IL1B secr inh: -11; DT40 TDP1 CPT: 23µM*; ALOX12 inh: -46%; HT1080NT lethal: inconclusive

What do the screens show for `Cc1onc(-c2c(Cl)cccc2Cl)c1C(=O)NC1CCCCC1`?
TDP1 cell noCPT: 9.2µM*; HT1080 IDH1KD tx: -19%; IL1B secr inh: -5; DT40 TDP1 CPT: inconclusive; ALOX12 inh: -16%; HT1080NT lethal: 0%

What do the screens show for `CCc1cc(=O)oc2cc(C)cc(OC(C)C(=O)NC3CCN(Cc4ccccc4)CC3)c12` (configuration not stated)?
TDP1 cell noCPT: inconclusive; HT1080 IDH1KD tx: -6%; IL1B secr inh: -63*; DT40 TDP1 CPT: inconclusive; ALOX12 inh: 6%; HT1080NT lethal: -16%

How did Cc1ccc(OCc2cc(C(=O)N(C)CCc3ccccn3)no2)cc1C do in these assays?
TDP1 cell noCPT: inconclusive; HT1080 IDH1KD tx: -1%; IL1B secr inh: 14; DT40 TDP1 CPT: 26µM*; ALOX12 inh: -2%; HT1080NT lethal: -5%

Results for O=C1CCCN1CCc1nc(C2CCOC2)nn1-c1cccnc1 (configuration not stated) ?
ALOX12 inh: -3%

What do the screens show for `Cc1cc(C)c2cc(C#N)c(N3CCCC3)nc2c1`?
TDP1 cell noCPT: inconclusive; HT1080 IDH1KD tx: -1%; IL1B secr inh: -9; DT40 TDP1 CPT: -14%; ALOX12 inh: inconclusive; HT1080NT lethal: 1%

What do the screens show for `COc1cccc(C(=O)N2c3cc(C)ccc3OCC2C(C)(C)C)c1` (configuration not stated)?
TDP1 cell noCPT: inconclusive; HT1080 IDH1KD tx: 16%; IL1B secr inh: -2; DT40 TDP1 CPT: -3%; ALOX12 inh: -8%; HT1080NT lethal: inconclusive

What do the screens show for `Cc1ccc(-c2cnc(-c3ccc(Br)cc3)o2)cc1`?
ALOX12 inh: 22%

What do the screens show for `COc1ccc(-c2cc(C(F)(F)F)nc(N3CCN(C)CC3)n2)cc1OC`?
TDP1 cell noCPT: 21µM*; HT1080 IDH1KD tx: inconclusive; IL1B secr inh: 0; DT40 TDP1 CPT: inconclusive; ALOX12 inh: -8%; HT1080NT lethal: inconclusive

How did COCCNc1nc(-c2ccc(OC)cc2C)c2sc(-c3ccccc3)cc2n1 do in these assays?
TDP1 cell noCPT: 16µM*; HT1080 IDH1KD tx: inconclusive; IL1B secr inh: -11; DT40 TDP1 CPT: 21µM*; ALOX12 inh: inconclusive; HT1080NT lethal: inconclusive

Results for CC(=O)N1CCc2cc(C(=O)C(C)n3nnc(-c4cccc(C(F)(F)F)c4)n3)ccc21 (configuration not stated) ?
ALOX12 inh: -25%

How did O=C(Nc1cccc(Cl)c1)c1ccc(F)c(S(=O)(=O)N2CCC3(CC2)OCCO3)c1 do in these assays?
TDP1 cell noCPT: 13µM*; DT40 TDP1 CPT: 15µM*; ALOX12 inh: inconclusive

Results for O=C(Nc1ccc(Br)cc1)c1ccccc1Br ?
TDP1 cell noCPT: 19%; HT1080 IDH1KD tx: 9%; IL1B secr inh: -56*; DT40 TDP1 CPT: -10%; ALOX12 inh: inconclusive; HT1080NT lethal: 16%

Results for OCCCCNCc1ccc(OCc2ccccc2)cc1 ?
TDP1 cell noCPT: inconclusive; HT1080 IDH1KD tx: -8%; IL1B secr inh: -1; DT40 TDP1 CPT: inconclusive; ALOX12 inh: 4%; HT1080NT lethal: -4%

How did Cc1ccc(S(=O)(=O)N(Cc2cc3ccccc3[nH]c2=O)c2cccc(C)c2)cc1 do in these assays?
TDP1 cell noCPT: 7.3µM*; HT1080 IDH1KD tx: 9%; IL1B secr inh: 18; DT40 TDP1 CPT: 10µM*; ALOX12 inh: 1%; HT1080NT lethal: 4%

How did O=C(c1ccc(F)cc1)C1CCN(Cc2ccccc2F)CC1 do in these assays?
TDP1 cell noCPT: inconclusive; HT1080 IDH1KD tx: -16%; IL1B secr inh: -17; DT40 TDP1 CPT: 8%; ALOX12 inh: -3%; HT1080NT lethal: -3%

What do the screens show for `CCc1noc(-c2cn(C3CCCN(C(=O)COc4ccc(F)cc4)C3)nn2)n1` (configuration not stated)?
ALOX12 inh: 8%

What do the screens show for `O=c1[nH]c(=S)[nH]c2c1[C@H](C1CC1)O[C@H](CCc1ccccc1)C2`?
TDP1 cell noCPT: 13µM*; HT1080 IDH1KD tx: -8%; IL1B secr inh: 1; DT40 TDP1 CPT: inconclusive; ALOX12 inh: inconclusive; HT1080NT lethal: -10%

Results for CCOC(=O)c1cnc2c(ccc3ccccc32)c1Nc1cccc(OC)c1 ?
TDP1 cell noCPT: 26µM*; DT40 TDP1 CPT: inconclusive; ALOX12 inh: inconclusive

Results for O=c1c(N2CCN(c3ccc(F)cc3)CC2)csc2ccc(F)cc12 ?
TDP1 cell noCPT: inconclusive; DT40 TDP1 CPT: 18µM*; ALOX12 inh: inconclusive
